# B1: unnamed (peptide)
# chain: ALRRRLPVTRSKINW
# Molecular target: AgAbp1
# Experiment: SPOT peptide array binding signal intensity (averaged, normalized) (arbitrary units (background-subtracted, floor 0; scale differs between SH3 domains)); higher = stronger binding of the SH3 domain to the peptide
# Procedure, shortened: (§1)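 Spot intensities were captured after detection with anti-GST antibody, an HRP-linked anti-mouse secondary and luminol, and quantified with Genespotter. The probes were GST-fused SH3 domains from four yeast species, produced in E. coli BL21(DE3), purified on glutathione Sepharose and incubated at 10 μg/ml overnight at 4°C on cellulose-bound synthetic 15-mer peptides with cysteines replaced by serines. Binding signal is the normalized, background-subtracted spot intensity averaged over replicates, and its arbitrary units differ between domains.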
row,Binder,SPOT peptide array binding signal intensity
1,B1,348

# Molecular target: AgBbc1
# Experiment: as above
# Procedure, shortened: as §1
row,Binder,SPOT peptide array binding signal intensity
1,B1,122

# Molecular target: AgBem1-D1
# Experiment: as above
# Procedure, shortened: as §1
row,Binder,SPOT peptide array binding signal intensity
1,B1,140

# Molecular target: AgBzz1-D1
# Experiment: as above
# Procedure, shortened: as §1
row,Binder,SPOT peptide array binding signal intensity
1,B1,43

# Molecular target: AgBzz1-D2
# Experiment: as above
# Procedure, shortened: as §1
row,Binder,SPOT peptide array binding signal intensity
1,B1,60

# Molecular target: AgCyk3
# Experiment: as above
# Procedure, shortened: as §1
row,Binder,SPOT peptide array binding signal intensity
1,B1,9.5

# Molecular target: AgFus1
# Experiment: as above
# Procedure, shortened: as §1
row,Binder,SPOT peptide array binding signal intensity
1,B1,583

# Molecular target: AgHof1
# Experiment: as above
# Procedure, shortened: as §1
row,Binder,SPOT peptide array binding signal intensity
1,B1,71.8

# Molecular target: AgHse1
# Experiment: as above
# Procedure, shortened: as §1
row,Binder,SPOT peptide array binding signal intensity
1,B1,1170

# Molecular target: AgLsb1
# Experiment: as above
# Procedure, shortened: as §1
row,Binder,SPOT peptide array binding signal intensity
1,B1,9.75

# Molecular target: AgLsb4
# Experiment: as above
# Procedure, shortened: as §1
row,Binder,SPOT peptide array binding signal intensity
1,B1,189

# Molecular target: AgMyo5
# Experiment: as above
# Procedure, shortened: as §1
row,Binder,SPOT peptide array binding signal intensity
1,B1,≤ 0

# Molecular target: AgNbp2
# Experiment: as above
# Procedure, shortened: as §1
row,Binder,SPOT peptide array binding signal intensity
1,B1,346

# Molecular target: AgRvs167
# Experiment: as above
# Procedure, shortened: as §1
row,Binder,SPOT peptide array binding signal intensity
1,B1,19.5

# Molecular target: AgSho1
# Experiment: as above
# Procedure, shortened: as §1
row,Binder,SPOT peptide array binding signal intensity
1,B1,79

# Molecular target: AgSla1-D1-D2
# Experiment: as above
# Procedure, shortened: as §1
row,Binder,SPOT peptide array binding signal intensity
1,B1,840

# Molecular target: AgSla1-D3
# Experiment: as above
# Procedure, shortened: as §1
row,Binder,SPOT peptide array binding signal intensity
1,B1,5.5

# Molecular target: CaAbp1-D1
# Experiment: as above
# Procedure, shortened: as §1
row,Binder,SPOT peptide array binding signal intensity
1,B1,1340

# Molecular target: CaAbp1-D2
# Experiment: as above
# Procedure, shortened: as §1
row,Binder,SPOT peptide array binding signal intensity
1,B1,526

# Molecular target: CaBbc1
# Experiment: as above
# Procedure, shortened: as §1
row,Binder,SPOT peptide array binding signal intensity
1,B1,302

# Molecular target: CaBem1-D1
# Experiment: as above
# Procedure, shortened: as §1
row,Binder,SPOT peptide array binding signal intensity
1,B1,35

# Molecular target: CaBzz1-D1
# Experiment: as above
# Procedure, shortened: as §1
row,Binder,SPOT peptide array binding signal intensity
1,B1,104

# Molecular target: CaBzz1-D2
# Experiment: as above
# Procedure, shortened: as §1
row,Binder,SPOT peptide array binding signal intensity
1,B1,151

# Molecular target: CaCyk3
# Experiment: as above
# Procedure, shortened: as §1
row,Binder,SPOT peptide array binding signal intensity
1,B1,53.5

# Molecular target: CaFus1
# Experiment: as above
# Procedure, shortened: as §1
row,Binder,SPOT peptide array binding signal intensity
1,B1,1200

# Molecular target: CaHof1
# Experiment: as above
# Procedure, shortened: as §1
row,Binder,SPOT peptide array binding signal intensity
1,B1,1

# Molecular target: CaHse1
# Experiment: as above
# Procedure, shortened: as §1
row,Binder,SPOT peptide array binding signal intensity
1,B1,60

# Molecular target: CaLsb1
# Experiment: as above
# Procedure, shortened: as §1
row,Binder,SPOT peptide array binding signal intensity
1,B1,1.5

# Molecular target: CaLsb4
# Experiment: as above
# Procedure, shortened: as §1
row,Binder,SPOT peptide array binding signal intensity
1,B1,195

# Molecular target: CaMyo5
# Experiment: as above
# Procedure, shortened: as §1
row,Binder,SPOT peptide array binding signal intensity
1,B1,5.5

# — the supplement of paper PMC4466140
